Experimental data from PubChem BioAssay (NCI).
Compounds without any hit were thinned out: in the full panel of roughly 83,000, 20% have a hit.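 How to read the values: 0–100, growth inhibition (40 = 60% inhibited); 0, no net growth; -100 to 0, cell death (-40 = 40% of starting cells died; -100 = all dead).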 Active and inactive are the calls of the source. The calls were made as follows: active = growth percent below 10; inactive = the rest.

These molecules were tested on A549/ATCC NSCLC (assay: NCI-60 one-dose screen, 48 h (100 = growth as untreated, 0 = no growth, -100 = all killed)). Settings: 10 µM unless noted.

| SMILES | growth |
| --- | --- |
| CNC(=O)c1cc(Oc2ccc3nc(NC(=O)c4cccc(OC(F)(F)F)c4)sc3c2)ccn1 | 77.5% (inactive) |
| O=C1CCCC2=C1C(c1c[nH]c3ccc(Br)cc13)Cc1cc(Br)ccc1N2 (stereo not drawn) | 43.7% (inactive) |
| COc1cc2oc(-c3cccc(C(=O)N[C@@H](CC(C)C)C(=O)OC(C)(C)C)c3)cc(=O)c2c(OC)c1OC | 76% (inactive) |
| NC(N)=Nc1ccc(Nc2cccc(Nc3ccc(Cl)c(C(F)(F)F)c3)c2)cn1 | 57% (inactive) |
| CC(=O)c1nnn(-c2c(C(=O)n3nc(C)cc3C)sc(=S)n2-c2ccccc2)c1C | 103% (inactive) |
| CS(=O)(=O)Nc1cc(-c2ccc3ncc(C#N)c(N[C@H](CO)c4ccccc4)c3c2)cnc1Cl | 83.5% (inactive) |
| COc1ccc(C(=O)CSc2nc3c(c(Nc4ccc(S(N)(=O)=O)cc4)n2)CCCC3)cc1 | 92.7% (inactive) |
| CCn1c(SCC(=O)Nc2cccc(C(=O)/C=C/c3ccc(Br)cc3)c2)nc2ccccc2c1=O | 77.7% (inactive) |
| N#Cc1c(Nc2ccccc2)nn2c(-c3ccc([N+](=O)[O-])cc3)ccnc12 | 94.4% (inactive) |
| O=C(CCn1c[n+](CC(=O)c2ccc(-c3ccccc3)cc2)c2ccccc21)Nc1cccc2cccnc12 | 89.8% (inactive) |
| COc1ccc(OC)c(-c2nc(SCC(=O)c3ccc(Br)cc3)nc(Nc3ccc(S(N)(=O)=O)cc3)c2C#N)c1 | 67.4% (inactive) |
| FC(F)(F)c1cc(Nc2cccc(Oc3ccc(NC4=NCCN4)nc3)c2)ccc1Cl | 12.1% (inactive) |
| CCO/C=N/C1=C(C#N)C(c2ccc(OC)cc2)c2sc3c(CC)cccc3c2O1 (stereo not drawn) | 47.1% (inactive) |
